# Assay results reported in PubChem BioAssay (Tox21).
# Where “and” joins values, the source holds several entries; their conditions need not be identical. Equal entries are not always repeated. Inconclusive results are not listed. Where a call stands in place of a potency, no number is given. Calls of active or inactive are those of the source. Calls come from the whole dose curve; as a rule, active = well fitted cell-killing curve with a large enough effect in the repeat runs; inconclusive = weak or mixed curves, or effect the other way; inactive = flat fitted curve, though single readings scatter.
# Test: cAMP Responsive Elements (CRE) small molecule agonists, cell-based qHTS assay: qHTS cell viability counter screen (AID 2060914); note: nearly all actives have a fitted effect of over 50% in size
# Details: CRE-bla HEK293T viability, CellTiter-Glo luminescence, 5 h; series mostly up to 92.4 µM
# Method in brief: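 Luminescence read-out (CellTiter-Glo, 30 min RT) of ATP-based viability in CRE-bla HEK 293T cells, run in the same wells as the β-lactamase reporter assay after 3 h compound treatment at 37 °C.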
# Potency is the fitted concentration of half-maximal effect.
row,SMILES,Potency
1,C/C=C(\C)C(C)=O,inactive
2,c1ccc2c(CC3=NCCN3)cccc2c1,inactive
3,O=C1NC(=O)C2CC=CCC12 (stereo not drawn),inactive
4,COc1cc(C(=O)NC2CCN(C)CC2)ccc1Nc1ncc2c(n1)N(C1CCCC1)CC(F)(F)C(=O)N2C,inactive
5,CC(C)=CC(C)(C)C,inactive
6,OC(CCN1CCCCC1)(c1ccccc1)C1CCCCC1 (stereo not drawn),inactive
7,CCCNCCC,inactive
8,CCN(Cc1cccc(S(=O)(=O)O)c1)c1ccc(C(=C2C=CC(=[N+](CC)Cc3cccc(S(=O)(=O)O)c3)C=C2)c2ccccc2S(=O)(=O)[O-])cc1,38.7 µM (active)
9,Cc1c(O)cccc1C(=O)N[C@@H](CSc1ccccc1)[C@H](O)CN1C[C@H]2CCCC[C@H]2C[C@H]1C(=O)NC(C)(C)C,inactive
10,CCCCCCCCCCCCN,inactive
11,CCOc1ccc(NC(=O)OC(C)C)cc1OCC,inactive
12,CCOC(=O)OC(=O)OCC,inactive
13,C=CCOC(=O)C(=C)C,inactive
14,CC1(C)CC(N)CC(C)(C)N1,inactive
15,O=S(=O)(O)c1ccc2nc(-c3ccccc3)[nH]c2c1,29.1 µM (active) and 21.1 µM (active)
16,COC(=O)CC(=O)OC,inactive
17,C1CCN(CN2CCCCC2)CC1,inactive
18,CCCCOCCOCCO,inactive
19,CCC(O)CO (stereo not drawn),inactive
20,O=C(Oc1ccccc1)c1cccc(C(=O)Oc2ccccc2)c1,inactive
21,O=C(O)CCCc1ccccc1,inactive
22,COc1cc(OC)c2ccc(=O)oc2c1,inactive
23,O=C(Nc1ccc([N+](=O)[O-])cc1)Nc1ccc([N+](=O)[O-])cc1 (tested in a mixture with another compound),inactive
